Bioassay records as filed in PubChem.
Compounds with a hit are over-represented: about 11% of the library has one in this group of screens.
PNC inhibitor – High Content Assay for Compounds that inhibit the Assembly of the Perinucleolar Compartment. PC3M PTB-GFP, PNC prevalence imaging, 16 h; stronger effect = lower value. activity change (PNC), negative = inhibition, % at 10 µM. 3.1% of 140,000 active. AID 2417, 2010;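 active = readout at or below -70, meaning at least 70% loss of cells showing the perinucleolar compartment, a nuclear body marking cancer cells; inconclusive = readout between -30 and a set limit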;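 note: plate controls were DMSO wells for no effect and camptothecin positive control wells for full effect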
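Read-out is percentage of cells bearing a perinucleolar compartment, from automated 20x imaging of fixed, Hoechst-stained PC3M PTB-GFP cells. Cells were seeded 4 h, then exposed 16 h to compound (23 nl of library stock) in duplicate plates.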
IMPase Li cell – qHTS Assay for Identifying the Cell-Membrane Permeable IMPase Inhibitors: Potentiation with Lithium. CHO-M1 cells, IP1 TR-FRET (IP-One), carbachol + lithium. Potency, µM (top dose mostly 59.4 µM), for the others: at the highest dose activity, negative = IMPase inhibition, most hits filed as inhibitors. 0.35% of 210,000 active. AID 1457, 2008; active = well fitted curve in the direction sought with a large enough effect; inconclusive = small, poorly fitted or top-dose-only effect, or another doubt; inactive = no such curve, though single readings can be large; an effect the other way counts as inactive or inconclusive;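 note: IP1 builds up when IMPase is blocked and the TR-FRET signal falls; potency is the fitted concentration of half-maximal effect; plate controls were basal vehicle for no effect and high inhibitor control for full effect; nearly all actives have a fitted effect of over 50% in size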
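Lithium-sensitised IP1 accumulation assay; M1-expressing CHO cells treated 30 min at 37C with compound. Competitive antibody detection by time-resolved FRET followed a 10 min room-temperature lysis step.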
NPSR antag – qHTS Assay for Antagonists of the Neuropeptide S Receptor: cAMP Signal Transduction. CHO-NPSR cells, cAMP TR-FRET, antagonist mode. Potency, µM (highest dose often 38.3 µM), for the others: at the highest dose activity change, negative = inhibition, actives largely listed as inhibitors. 1% of 220,000 active. AID 1461, 2008; active = well fitted curve in the direction sought with a large enough effect; inconclusive = small, poorly fitted or top-dose-only effect, or another doubt; inactive = no such curve, though single readings can be large; an effect the other way counts as inactive or inconclusive; note: potency is the fitted concentration of half-maximal effect; nearly all actives have a fitted effect of over 50% in size
HPGD block – qHTS Assay for Inhibitors of HPGD (15-Hydroxyprostaglandin Dehydrogenase); 15-hydroxyprostaglandin dehydrogenase [NAD(+)] (Homo sapiens), P15428; purified HPGD, NADH fluorescence kinetic, PGE2 substrate; Potency, µM, for inactives: at the highest dose activity change, negative = inhibition, usual class: inhibitors; 4.3% of 150,000 active; note: potency is the fitted concentration of half-maximal effect
Target sequence (P15428 whole entry, looked up): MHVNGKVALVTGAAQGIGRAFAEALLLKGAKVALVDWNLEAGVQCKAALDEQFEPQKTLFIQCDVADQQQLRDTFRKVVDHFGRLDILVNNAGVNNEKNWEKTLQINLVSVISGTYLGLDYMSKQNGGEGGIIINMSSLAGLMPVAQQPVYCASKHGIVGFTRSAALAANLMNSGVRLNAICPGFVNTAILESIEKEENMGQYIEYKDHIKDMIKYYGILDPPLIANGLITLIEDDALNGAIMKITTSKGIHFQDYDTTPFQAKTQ
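NADH formation kinetics: reaction with 30 uM PGE2 and 1 mM NAD+ (final), 20 nM enzyme, Tris-HCl pH 8 with Tween 20, after 15 min compound preincubation at room temperature. Fluorescence change, last versus first of five reads.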
ALDH1A1 inh – qHTS Assay for Inhibitors of Aldehyde Dehydrogenase 1 (ALDH1A1). Purified ALDH1A1, NADH fluorescence, propionaldehyde substrate. Potency, µM (titrated, usually from 75.3 µM), for inactives: at the highest dose activity, negative = inhibition, most hits filed as inhibitors. 7.3% of 220,000 active;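 note: potency is the fitted concentration of half-maximal effect; plate controls were no enzyme wells and a reference inhibitor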
IMPase inh – qHTS Assay for Identifying the Cell-Membrane Permeable IMPase Inhibitors; inhibition (IP1 accumulation), % at 46.1 µM; 120,000 tested, under 10 active; Inositol monophosphatase 1 (Rattus norvegicus), P97697; CHO-M1 cells, IP1 accumulation, HTRF TR-FRET ratio; active = well fitted curve in the direction sought with a large enough effect in the signal ratio, not every such curve was filed as active; inconclusive = small, poorly fitted or top-dose-only effect, or a change in a side signal; inactive = no such curve, though single readings can be large or run the other way; the % refers to the signal ratio;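 note: cells stimulated with carbachol in lithium chloride buffer; plate controls were DMSO basal wells for no effect and reference inhibitor wells for full effect; higher means more IMPase inhibition seen as more IP1 and lower FRET ratio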
Target sequence (P97697 whole entry, looked up): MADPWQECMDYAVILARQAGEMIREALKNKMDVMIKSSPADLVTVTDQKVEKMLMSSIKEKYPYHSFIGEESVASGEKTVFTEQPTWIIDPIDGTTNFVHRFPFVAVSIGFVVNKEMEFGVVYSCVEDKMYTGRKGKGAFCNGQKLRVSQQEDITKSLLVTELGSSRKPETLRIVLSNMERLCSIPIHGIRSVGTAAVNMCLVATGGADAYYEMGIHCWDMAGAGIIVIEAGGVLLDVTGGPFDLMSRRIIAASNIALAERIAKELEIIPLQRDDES
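CHO-M1, 2000 cells/well, cultured 16–30 h; cpd up to 46 uM; carbachol (50 uM solution, stimulation buffer w/ 50 mM LiCl, pH 7.4), 30 min 37C; IP-One TR-FRET, 10 min RT; Ex 320/Em 665, 620; Hill-fit AC50.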
Numbers without * were called inactive; [ ] = dose if it differs, or a comment. Unless noted, calls come from the whole dose curve; as a rule, active = well fitted inhibition curve with a large enough effect (not every such curve was filed as active); inconclusive = small, poorly fitted or top-dose-only effect, or another doubt; inactive = no such curve, though single readings can be large or run the other way. Unless noted, % is set by controls: 0 for no effect and ±100 for the full control effect.

Cc1cc(C)n(-c2cc(N3CCN(C(=O)c4cccc(Br)c4)CC3)ccc2[N+](=O)[O-])n1 was read as PNC inhibitor 48, IMPase Li cell 2%[38.3 µM], NPSR antag -20%[46.1 µM], HPGD block -13%, ALDH1A1 inh 14µM* and IMPase inh 14.
`Cc1ccccc1NS(=O)(=O)c1ccc(Cl)cc1` gave IMPase Li cell 18%, NPSR antag -21% and ALDH1A1 inh inconclusive.
For CSc1ccccc1-n1nnnc1SCC(=O)NCc1cccs1 the results were PNC inhibitor inconclusive, IMPase Li cell 3%, NPSR antag 18%[46.1 µM], HPGD block -11%, ALDH1A1 inh 16µM* and IMPase inh -5[0.369 µM].
c1ccc(CN2CCN(c3nc4ccccc4n4cnnc34)CC2)cc1 was read as PNC inhibitor 18, IMPase Li cell 42%[38.3 µM], NPSR antag -2%[46.1 µM], HPGD block 14µM*, ALDH1A1 inh -14% and IMPase inh 6.
`CCC(C)c1ccc(OCC(=O)Nc2ccc(Cl)cn2)cc1` (stereo not drawn) gave PNC inhibitor -19, IMPase Li cell 68%[38.3 µM], NPSR antag -18%[46.1 µM], HPGD block -10%, ALDH1A1 inh 1% and IMPase inh 4.
O=[N+]([O-])c1ccc2c(c1)C=C1CCCCC1(N1CCCCC1)O2 (stereo not drawn) was read as PNC inhibitor 20, IMPase Li cell 11%, NPSR antag 6%, HPGD block -10%, ALDH1A1 inh 12% and IMPase inh 2.
`O=c1c(C(c2ccccc2)c2c(O)sc3ccccc3c2=O)c(O)sc2ccccc12` gave PNC inhibitor inconclusive, IMPase Li cell 20%[38.3 µM], NPSR antag 10µM*, HPGD block -12%, ALDH1A1 inh 1% and IMPase inh 2.
For Cc1nc(Nc2ccc(Cl)cc2)c2nnn(Cc3ccccc3)c2n1 the results were IMPase Li cell -22%, NPSR antag 17% and ALDH1A1 inh inconclusive.
`COc1ccc(NC(=S)NNC(=O)COc2ccc(Cl)cc2Cl)cc1` gave PNC inhibitor -7, IMPase Li cell 0%, NPSR antag -16%, HPGD block 4.5µM*, ALDH1A1 inh 7% and IMPase inh 7.
Cc1ccccc1Nc1nc(-c2sc(NC(=O)c3ccco3)nc2C)cs1 was read as PNC inhibitor 0, IMPase Li cell 0%, NPSR antag -31%[46.1 µM], HPGD block inconclusive, ALDH1A1 inh 20µM* and IMPase inh 4.
CC1(C)CC(=O)C(C=Nc2ccc(NC3=C(C#N)C(=O)CC(C)(C)C3)cc2)=C(O)C1 was read as IMPase Li cell 0%, NPSR antag 11% and ALDH1A1 inh 7.1µM*.
COc1ccccc1CNc1ccnc(-c2ccc(N(C)C)cc2)n1 was read as IMPase Li cell -1% and ALDH1A1 inh inconclusive.
`Cc1cnc(C(=O)N2CCCC(C(=O)c3ccc(C(C)(C)C)cc3)C2)cn1` (stereo not drawn) gave IMPase Li cell 21%, NPSR antag 15% and ALDH1A1 inh 13µM*.
For c1ccc(OCCOc2ncnc3sccc23)cc1 the results were PNC inhibitor inconclusive, IMPase Li cell -1%[38.3 µM], NPSR antag -8%[46.1 µM], HPGD block -14%, ALDH1A1 inh -3% and IMPase inh -9.
COc1ccc(NC(=O)C2C3C=CC(O3)C2C(=O)NCc2cccnc2)cc1 (stereo not drawn) was read as PNC inhibitor inconclusive, IMPase Li cell -18%[38.3 µM], NPSR antag 1%[46.1 µM], HPGD block -2%, ALDH1A1 inh -2% and IMPase inh 2.
For Cc1ccc(-c2nc3cc(NC(=O)Cc4ccc(Cl)cc4)ccc3o2)cc1 the results were IMPase inh -7.
For CCOC(=O)NC(=O)C(=CNNc1ncc(C(F)(F)F)cc1Cl)C(=O)NC(=O)OCC the results were IMPase Li cell 3%, NPSR antag -16% and ALDH1A1 inh 7%.
For O=C(CCCCn1c(=S)[nH]c2ccsc2c1=O)NCc1ccco1 the results were PNC inhibitor 40, IMPase Li cell 2%[38.3 µM], NPSR antag -9%[46.1 µM], HPGD block 14µM*, ALDH1A1 inh 5% and IMPase inh 0.
Screening Cc1ccc(NC(=O)CSc2nc(C)c(C)c(C)n2)c([N+](=O)[O-])c1 returned PNC inhibitor -26, IMPase Li cell 6%, NPSR antag 1%, HPGD block -16% and ALDH1A1 inh -7%.
Screening COc1cccc(-c2cc(C(=O)N3CC4(C)CC3CC(C)(C)C4)no2)c1 (stereo not drawn) returned PNC inhibitor inconclusive, IMPase Li cell 0%[38.3 µM], NPSR antag -30%[46.1 µM], HPGD block -17%, ALDH1A1 inh 13µM* and IMPase inh 4.
Screening COc1cccc(C2C(=O)c3ccccc3C2=O)c1 returned NPSR antag 30% and ALDH1A1 inh 0%.
Screening COc1ccc(-c2cc(-c3n[nH]c(=S)n3-c3ccccc3Cl)[nH]n2)cc1 returned IMPase Li cell 4%, NPSR antag -27% and ALDH1A1 inh inconclusive.
`CS(=O)(=O)N1CCCC(C(=O)NCc2ccccn2)C1` (stereo not drawn) gave PNC inhibitor -110*, IMPase Li cell -3%[38.3 µM], NPSR antag 1%[46.1 µM], HPGD block -2%, ALDH1A1 inh -13% and IMPase inh -5.
For Cn1c(SCC(=O)c2ccc3c(c2)OCCO3)nnc1C(F)(F)F the results were NPSR antag -18% and ALDH1A1 inh 22µM*.
`O=C(COc1ccccc1)NC(=S)Nc1cccc(NC(=O)c2ccccc2Cl)c1` gave PNC inhibitor 30, NPSR antag inconclusive, ALDH1A1 inh 10µM* and IMPase inh 4.
